High-throughput results deposited in PubChem BioAssay by National Center for Advancing Translational Sciences (NCATS).
Most compounds without a hit are left out; they make up all but 8% or so of the library.
ELG1 DNA repair: inhibitors of ELG1-dependent DNA repair in HEK293T cells; HEK293T ELG1-luciferase reporter, luminescence, 16 h; DNA damage induced by 5-fluorouridine; Potency, µM (doses to about 46.1 µM), for the others: at the top dose activity change, negative = inhibition, hits mostly inhibitors; 2.3% of 330,000 active; also: potency is read from the fitted curve at half-maximal effect; nearly all actives have a fitted effect of over 55% in size
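In this reporter screen, reduction of luminescence relative to DMSO vehicle indicated activity. Compounds and 5-fluorouridine were added together to 2,000 cells per well, incubated for 16 hr at 37 °C, then developed with ONE-Glo.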
Gal4-VP16 FLuc: counter-screen for ROR gamma inhibitors: Gal4-VP16 reporter | 3.5% of 310,000 active | Drosophila S2 Gal4-VP16 UAS-luciferase, luminescence, 20 h | Potency, µM (highest dose often 53.6 µM), inactives show top-dose activity, negative = inhibition, actives largely listed as inhibitors;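 also: Gal4-VP16 expression switched on by copper sulfate through the metallothionein promoter; potency is read from the fitted curve at half-maximal effect; nearly all actives have a fitted effect of over 50% in size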
FBPA coupling cs: counter-screen for Giardia aldolase inhibitors: coupling enzyme system | coupling enzyme system counterscreen, AmpLite Red fluorescence | activity change, negative = inhibition, % at 58.2 µM, hits read low | 0.67% of 290,000 active; in the data active = activity change below about -30%
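Coupling enzymes only (glyceraldehyde-3-phosphate) + compound, at 57.5 uM final, 10 min RT; add substrate/coupling/AmpLite Red mix, 20 min RT; fluorescence ex 525/em 598 nm. Actives flag coupling-system interference.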
RORg inh: blocks mouse ROR gamma transcriptional activity; Potency, µM (top dose mostly 53.6 µM), for inactives: top-dose activity change, negative = inhibition, most hits filed as inhibitors; AID 2551; P51450; Drosophila S2 Gal4-RORgamma UAS-luciferase reporter, 20 h; 5.4% of 310,000 active; also: potency is read from the fitted curve at half-maximal effect; nearly all actives have a fitted effect of over 60% in size
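ROR gamma transcriptional activity was tracked as Gal4-UAS luciferase output in stably transfected Drosophila Schneider cells, with compound added 1 hr before 700 uM copper sulfate induction and a 20 hr ambient-temperature incubation.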
TSHR antag: antagonists of human thyroid stimulating hormone receptor; P16473; TSHR-expressing cells, TSH-stimulated cAMP HTRF, 2 h; stronger effect = lower value; activity change, negative = inhibition, % at 11.5 µM; 0.2% of 330,000 active;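 active = activity change below a set negative limit, meaning inhibition stronger than a set level, cut at about -70% in these data; inconclusive = activity change between two set negative limits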
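Competitive HTRF cAMP read-out (cryptate anti-cAMP antibody, cAMP-d2; 30 min, room temperature) in freshly harvested TSHR cells. Compounds added before TSH at EC80 (4nM final), followed by 2 hours' incubation at 37 deg C.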
An asterisk follows results filed as active; ? = inconclusive; nt = no result shown; [ ] = dose if it differs, or a comment. Unless noted, calls follow the shape of the dose curve; as a rule, active = well fitted curve in the direction sought with a large enough effect; inconclusive = small, poorly fitted or top-dose-only effect, or another doubt; inactive = no such curve, though single readings can be large; an effect the other way counts as inactive or inconclusive. % is scaled to controls: 0 for no effect and ±100 for the full control effect.

SMILES	ELG1 DNA repair	Gal4-VP16 FLuc	FBPA coupling cs	RORg inh	TSHR antag
Cc1n[nH]c(=S)n1-c1ccccc1	5%	-20%	3	?	2
COc1cccc(CN(C)C(=O)c2[nH]c(C)c(C(C)=O)c2C)c1OC	?	?	0	1%	-4
CC(=O)Nc1ccc(-c2cc(NC(C)=O)n(-c3ccccc3)n2)cc1	13%	-1%	-4	6%	6
N#Cc1nc(NCC2CC2)nc(Nc2ccccc2)n1	nt	2%	-1	nt	nt
O=C(Nc1nc2ccccc2[nH]1)c1ccccc1[N+](=O)[O-]	?	22µM*	-1	8.9µM*	-2
CCOc1ccc(CC2S/C(=N/c3ccccn3)NC2=O)cc1 (stereo unspecified)	-7%	5µM*	2	3.2µM*	-2
Cc1ccc2c(Cl)cc(Cl)c(OCC(=O)Nc3cc(S(=O)(=O)N(C)C)ccc3C)c2n1	?	?	-15	-138%	-24
O=C1NC[C@H](c2ccccc2)OC(=O)[C@@H](Cc2ccc(F)cc2)CC/C=C/C[C@H]1CC(=O)N(CCO)Cc1ccccc1	5.2µM*	nt	nt	nt	-21
CC1(C)Cc2c(sc3c2c(=O)n(Cc2ccccc2)c2nncn32)CO1	3%	1%	3	4%	-10
CCNC(=S)NNC(=O)c1cc(-c2cccc(C)c2)nc2ccccc12	?	8.9µM*	0	3.5µM*	-3
COc1cccc2cc(-c3ccnc(=S)[nH]3)oc12	?	?	2	2.8µM*	-8
Cc1c(Cl)cccc1NC(=S)NC1CCN(Cc2ccccc2)CC1	-18%	-95%	6	10µM*	7
COc1ccc(NC(=S)N(CCC(C)C)C2CCN(C(C)C)CC2)cc1Cl	-16%	-1%	-47*	-14%	3
CCCC(=O)OCCNc1cc(Sc2nc3ccccc3[nH]2)c2nonc2c1[N+](=O)[O-]	?	3.2µM*	-13	2.8µM*	-42
Cc1ccccc1C(=O)N1CCN(c2ccc(NC(=O)c3ccc4c(c3)OCCO4)cc2)CC1	?	-3%	0	?	?
COC(=O)C1=C(O)/C(=C\c2cc(C)n(-c3ccccc3C)c2C)N=C1C	9%	?	-42*	?	-1
CCCOc1ccc(CCC(=O)O)cc1	?	5%	3	16%	53
CCC(=O)NC1(C(F)(F)F)C(=O)Nc2c1c(=O)[nH]c(=O)n2CC(C)C (stereo unspecified)	-5%	-2%	1	-1%	-3
CCc1c(C)nc2c(-c3ccccc3)c(C)[nH]n2c1=O	-13%	?	0	11µM*	12
Oc1ccc(N=Nc2ccccc2-c2nn[nH]n2)c(O)c1	1%	-17%	2	16µM*	2
N#CCCN(CC#Cc1ccccc1)OCc1ccccc1	nt	-16%[10 µM]	0	1%[10 µM]	nt
O=C(NCc1ccccc1F)C1CCCN1C(=O)Nc1ccc(Cl)cc1 (stereo unspecified)	-15%	8%	-2	-1%	-1
C1=C(CN2CCOCC2)COc2c1cccc2OC[C@@H]1CNCCO1	nt	-7%	0	-11%	nt
Cc1cnc(NC(=O)CSc2nnc(Cc3ccccc3)o2)s1	-3%	4%	7	10µM*	-3
C=CCn1c(CCC)nc2ccccc21	8%	-7%	-3	-2%	-3
SMILES	ELG1 DNA repair	Gal4-VP16 FLuc	FBPA coupling cs	RORg inh	TSHR antag
COc1cc(=O)n(C)c2ccccc12	nt	0%	-2	13µM*	-1
COc1ccc(C(C)C)cc1S(=O)(=O)NCc1ccccn1	0%	-9%	-1	13µM*	-11
CCCOc1cccc(-c2cc(C(=O)N/N=C/c3cccnc3)c3ccccc3n2)c1	16µM*	9%	nt	8%	-2
CCNc1nc(NCC)nc(N(C)/N=C/c2ccco2)n1	-3%	20µM*	0	3.5µM*	9
CC(=O)c1ccc(NC(=S)Nc2ccc(Br)c(Cl)c2)cc1	1%	0%	2	-31%	8
O=C(Nc1ccccc1Cl)C1CCCN(S(=O)(=O)c2ccc(-n3cnnn3)cc2)C1 (stereo unspecified)	-25%	-9%	0	?	-5
O=C(c1ccco1)N1CCN(c2ncnc3scc(-c4ccc(F)cc4)c23)CC1	-18%	-15%	5	21%	-10
O=C(Nc1cccnc1)C1CCCN(c2ncnc3c2nc2n3CCCCC2)C1 (stereo unspecified)	-9%	14%	-1	31%	1
O=C(/C=C/c1cccs1)c1ccc([N+](=O)[O-])cc1	?	-1%	-1	18%	7
Cc1ccc(C(=O)N2CCN(c3ccc(NC(=S)NC(=O)c4cccs4)cc3)CC2)cc1	?	11µM*	1	7.1µM*	-25
Cc1nc2cnc(N(C)C)nc2n(C[C@H]2CCCO2)c1=O	nt	-5%	1	29%	nt
COc1ccc(S(=O)(=O)N(CCO)c2ccccc2CN(C)CC=Cc2ccc(Cl)cc2)cc1	nt	14µM*	-4	-40%	nt
NNC(=O)c1cc2c(N3CCC(Cc4ccccc4)CC3)ncnc2s1	23µM*	?	-4	44%	-26
COc1ccccc1NC1=C(NC(C)=O)C(=O)c2ccccc2C1=O	-14%	?	-56*	?	16
O=C(Cn1cc(C(F)(F)F)ccc1=O)OCC(=O)c1ccc[nH]1	?	nt	nt	nt	-4
CCCNC(=O)C1CCN(c2ccc(S(=O)(=O)N3CCOCC3)cc2Cl)CC1	?	10%	-1	?	3
C#CC(=O)N(c1ccc(OC)c(OC)c1)C(C(=O)NC1CCCC1)c1cccs1 (stereo unspecified)	?	8.9µM*	-1	2.5µM*	-15
CCOC(=O)c1sc2nc(C)nc(NCc3ccccc3OC)c2c1C	?	-14%	1	27%	-8
COc1cccc(C(=O)Nc2ccc(NC(=O)C(C)(C)C)cn2)c1	?	8.9µM*	0	7.1µM*	-2
Cc1[nH]n(-c2ccccc2)c(=O)c1N=Nc1ccc2c(c1)OCCO2	?	28%	-4	23%	-6
CCOC(=O)c1cccc(NC(=O)CSc2nc3ccccc3c(=O)n2CCOC)c1	21µM*	0%	4	5%	-13
Cc1nnc(NC(=O)C2CC(=O)N(c3ccccc3)C2)s1 (stereo unspecified)	?	2%	-1	-6%	1
CN(C)S(=O)(=O)c1cccc(NC(=S)N/N=C/C(c2ccccc2)c2ccccc2)c1	13%	5µM*	-2	3.5µM*	6
Cc1cccc(-n2ncc3c(Nc4ccc(F)cc4)ncnc32)c1	?	11µM*	-8	-13%	-13
CCOc1cc(/C=C2/C(=N)N3C=CSC3=NC2=O)ccc1OCCCOc1ccccc1C	?	?	nt	-71%	-5
